Test results reported in PubChem BioAssay AID1159580 (chemical genetic matrix, 2015).
Several values for one entry are separate records, joined by “and”; a condition that tells them apart may be missing. Identical values can stand only once. The campaign covered roughly 5,500 compounds. About 2,000 (36%) were called active. Inconclusive results (about 18%) are left out. Cut-off read from the data, not from the text of the source: active = normalized growth mostly below about 0.91 (no sharp cut-off); inconclusive = no clear call, values can overlap the other calls; inactive = mostly above about 0.92. The list shows a part of the results.

Experiment: chemical genetic growth profiling, strain panel (AID 1159580);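 note: tested at 20 µM; growth read once vehicle control cultures reached saturation at 30 °C; 1 = growth at the plate median or of vehicle wells; lower values mean less growth of the strain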
Conditions: S. cerevisiae deletion strains, growth OD

Measured: normalized growth

C=C[C@H]1CN2CC[C@H]1C[C@@H]2[C@H](O)c1ccnc2ccccc12
inactive: locus YAL013W, strain DEP1, stronger effect = lower value 1 | locus YAL021C, strain ccr4, stronger effect = lower value 1.01 | locus YAL026C, strain drs2, stronger effect = lower value 0.994 | locus YAL030W, strain snc1, stronger effect = lower value 0.999 | locus YBL061C, strain skt5, stronger effect = lower value 0.992 | locus YBR009C, strain hhf1, stronger effect = lower value 0.988 | locus YBR021W, strain FUR4, stronger effect = lower value 1.02 | locus YBR023C, strain chs3, stronger effect = lower value 0.981 | locus YBR171W, strain sec66, stronger effect = lower value 0.988 | locus YBR229C, strain ROT2, stronger effect = lower value 0.995 | locus YBR231C, strain swc5, stronger effect = lower value 0.989 | locus YBR279W, strain paf1, stronger effect = lower value 0.996 | locus YCL011C, strain gbp2, stronger effect = lower value 0.988 | locus YCL016C, strain dcc1, stronger effect = lower value 0.979 | locus YCL029C, strain bik1, stronger effect = lower value 0.973 | locus YCL069W, strain vba3, stronger effect = lower value 0.987 | locus YCR088W, strain abp1, stronger effect = lower value 0.994 | locus YDL005C, strain med2, stronger effect = lower value 0.975 | locus YDL035C, strain GPR1, stronger effect = lower value 1.02 | locus YDL040C, strain nat1, stronger effect = lower value 0.983 | locus YDL074C, strain BRE1, stronger effect = lower value 0.999 | locus YDL101C, strain DUN1, stronger effect = lower value 0.985 | locus YDL134C, strain PPH21, stronger effect = lower value 0.997 | locus YDL185W, strain tfp1, stronger effect = lower value 0.976 | locus YDL192W, strain arf1, stronger effect = lower value 0.98 | locus YDR001C, strain nth1, stronger effect = lower value 0.985 | locus YDR069C, strain doa4, stronger effect = lower value 0.996 | locus YDR101C, strain arx1, stronger effect = lower value 0.985 | locus YDR137W, strain rgp1, stronger effect = lower value 0.99 | locus YDR150W, strain NUM1, stronger effect = lower value 0.986 | locus YDR159W, strain sac3, stronger effect = lower value 1.02 | locus YDR162C, strain NBP2, stronger effect = lower value 0.988 | locus YDR195W, strain ref2 0.989 | locus YDR297W, strain sur2, stronger effect = lower value 1.01 | locus YDR318W, strain mcm21, stronger effect = lower value 0.985 | locus YDR334W, strain swr1, stronger effect = lower value 0.977 | locus YDR335W, strain msn5, stronger effect = lower value 0.99 | locus YDR388W, stronger effect = lower value 0.988 | locus YDR392W, strain spt3, stronger effect = lower value 0.973 | locus YDR502C, strain sam2, stronger effect = lower value 0.982 | locus YEL003W, strain gim4, stronger effect = lower value 0.989 | locus YEL037C, strain rad23, stronger effect = lower value 0.983 | locus YEL061C, strain CIN8 (second series), stronger effect = lower value 0.993 | locus YEL061C, strain CIN8, stronger effect = lower value 0.998 | locus YER015W, strain faa2, stronger effect = lower value 0.986 | locus YER016W, strain bim1, stronger effect = lower value 0.987 | locus YER110C, stronger effect = lower value 0.981 | locus YER111C, strain swi4, stronger effect = lower value 0.975 | locus YER155C, strain BEM2 (second series), stronger effect = lower value 0.972 | locus YER155C, strain BEM2, stronger effect = lower value 0.995 | locus YER167W, strain BCK2, stronger effect = lower value 1 | locus YFR010W, strain ubp6, stronger effect = lower value 0.999 | locus YGL078C, strain dbp3, stronger effect = lower value 1.01 | locus YGL086W, strain mad1, stronger effect = lower value 1.01 | locus YGL167C, strain pmr1, stronger effect = lower value 0.993 | locus YGL173C, strain kem1, stronger effect = lower value 0.981 | locus YGL227W, strain vid30, stronger effect = lower value 0.984 | locus YGL240W, strain doc1, stronger effect = lower value 0.986 | locus YGL248W, strain PDE1, stronger effect = lower value 0.994 | locus YGL253W, strain hxk2, stronger effect = lower value 0.994 | locus YGR078C, strain PAC10, stronger effect = lower value 0.988 | locus YGR135W, strain pre9, stronger effect = lower value 0.978 | locus YGR229C, strain SMI1, stronger effect = lower value 1.02 | locus YGR252W, strain gcn5, stronger effect = lower value 1.17 | locus YHR013C, strain ard1, stronger effect = lower value 0.962 | locus YHR027C, strain rpn1, stronger effect = lower value 0.992 | locus YHR030C, strain SLT2, stronger effect = lower value 0.994 and 0.988 | locus YHR079C, strain IRE1 (second series), stronger effect = lower value 0.979 | locus YHR079C, strain IRE1, stronger effect = lower value 1 | locus YHR094C, strain hxt1, stronger effect = lower value 0.97 | locus YHR129C, strain ARP1, stronger effect = lower value 0.989 | locus YHR142W, strain chs7, stronger effect = lower value 0.974 | locus YHR200W, strain rpn10, stronger effect = lower value 0.994 | locus YIL066C, strain RNR3, stronger effect = lower value 0.992 | locus YIL073C, strain SPO22, stronger effect = lower value 0.928 | locus YIL125W, strain kgd1, stronger effect = lower value 0.988 | locus YIR030C, strain dcg1, stronger effect = lower value 0.989 | locus YJL092W, strain hpr5, stronger effect = lower value 0.99 | locus YJL095W, strain BCK1 (second series), stronger effect = lower value 0.985 | locus YJL095W, strain BCK1, stronger effect = lower value 0.977 and 1 | locus YJL115W, strain asf1, stronger effect = lower value 0.972 | locus YJL129C, strain trk1, stronger effect = lower value 0.992 | locus YJL134W, strain LCB3, stronger effect = lower value 0.992 | locus YJL154C, strain vps35, stronger effect = lower value 0.971 | locus YJL164C, strain tpk1, stronger effect = lower value 0.987 | locus YJL166W, strain qcr8, stronger effect = lower value 1 | locus YJL168C, strain set2, stronger effect = lower value 0.983 | locus YJL187C, strain SWE1 (second series), stronger effect = lower value 0.956 | locus YJR043C, strain POL32, stronger effect = lower value 0.996 | locus YJR066W, strain TOR1, stronger effect = lower value 0.989 | locus YJR075W, strain HOC1, stronger effect = lower value 0.978
